Screening data as filed in PubChem.
Hits are enriched below; roughly 2.8% of the tested compounds scored in any of these assays.
POLI inh = DNA polymerase iota (human) inhibition | Q9UNA4 | Pol iota fluorescent replication assay, 10 min | Potency, µM (highest dose often 115 µM), usual class: inhibitors | hit rate 1% among 390,000
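Pol iota at 10 nM preincubated 15 min with compounds at room temperature; reaction started with fluorescent substrate, 50 nM final. Fluorescence read kinetically at 0 and 10 min; buffer-only wells as negative control.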
Pol eta inh = inhibitors of human DNA polymerase eta; Q9Y253; recombinant Pol eta, fluorescent DNA replication assay; Potency, µM (series often up to 114 µM), usual class: inhibitors; hit rate 1.2% among 390,000
Target sequence (Q9Y253 whole entry, looked up): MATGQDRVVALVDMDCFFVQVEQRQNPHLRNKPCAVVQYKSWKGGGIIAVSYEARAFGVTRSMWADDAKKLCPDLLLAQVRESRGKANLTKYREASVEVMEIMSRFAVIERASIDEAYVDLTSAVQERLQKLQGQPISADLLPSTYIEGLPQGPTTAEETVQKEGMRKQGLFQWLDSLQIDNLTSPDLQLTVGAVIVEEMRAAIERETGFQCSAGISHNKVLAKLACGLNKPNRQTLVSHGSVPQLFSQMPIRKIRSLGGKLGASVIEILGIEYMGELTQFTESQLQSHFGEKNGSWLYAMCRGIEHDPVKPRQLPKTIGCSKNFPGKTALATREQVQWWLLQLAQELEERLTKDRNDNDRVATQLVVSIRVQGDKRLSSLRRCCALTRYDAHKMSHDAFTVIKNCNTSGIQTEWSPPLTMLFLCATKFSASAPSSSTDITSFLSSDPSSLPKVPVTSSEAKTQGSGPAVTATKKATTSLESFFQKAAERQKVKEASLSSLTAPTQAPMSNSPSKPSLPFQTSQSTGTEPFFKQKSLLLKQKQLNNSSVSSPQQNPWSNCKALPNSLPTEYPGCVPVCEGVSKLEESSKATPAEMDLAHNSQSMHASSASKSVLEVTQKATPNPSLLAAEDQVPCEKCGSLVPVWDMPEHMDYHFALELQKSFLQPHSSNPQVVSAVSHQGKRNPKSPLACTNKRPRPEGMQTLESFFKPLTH
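Fluorescent replication assay: 50 nM final substrate added after a 15 min room-temperature compound preincubation with 10 nM enzyme. Signal taken at 0 min and again at 10 min.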
POLB inh = DNA polymerase beta (human) inhibition; Pol beta primer extension/strand displacement, fluorescence kinetic; hit rate 1.3% among 340,000; Potency, µM (doses to about 114 µM), actives largely listed as inhibitors; AID 485314
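10 nM enzyme + cpd, 15 min RT; start with substrate 50 nM final; read 0 min and after 10 min RT. Corrected, normalized data; 4-parameter Hill curve fit.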
PI5P4K alpha inh = inhibitors of human PI5P4K alpha; P48426; max response, %; PI5P4Kalpha enzyme, ADP-Glo luminescence, 60 min; hits give low values; hit rate 1.2% among 330,000; active means max response of -50% or lower; inconclusive means between -30% and -50%; inactive means -30% or higher; further: value at the top dose of about 77 µM
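PI5P4Kalpha ADP-Glo assay; 5 microM ATP final; 60 min RT reaction; HEPES pH 7.4/EGTA/CHAPS, 5% DMSO; controls lacking substrate or enzyme; luminescent end-point.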
Pol kappa inh = inhibitors of human DNA polymerase kappa. Q9UBT6. purified Pol kappa, fluorescent DNA synthesis assay, 10 min. Potency, µM (series often up to 107 µM), actives largely listed as inhibitors. hit rate 0.53% among 400,000
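Enzyme at 10 nM met test compounds for 15 min at room temperature. Substrate addition (50 nM final) began the reaction, which was monitored by fluorescence at 0 and 10 min.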
WRN inhibitor = inhibitors of human WRN helicase; Q14191; WRN helicase unwinding, fluorescent forked duplex, kinetic; Potency, µM (titrated, usually from 114 µM), hits mostly inhibitors; hit rate 0.46% among 360,000; further: nearly all actives have a fitted effect of over 55% in size
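Kinetic fluorescence helicase assay: unwinding of a quenched forked DNA duplex (100 nM final) with 2 mM ATP final raises red fluorescence (525/598 nm). Compounds sat 15 min at room temperature with 20 nM WRN beforehand.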
ADP-Glo counter = counter-screen for PI5P4K inhibitors: ADP-Glo detection interference, no enzyme; shares compounds with PI5P4K alpha inh; ADP-Glo detection counter-screen, luciferase luminescence, no enzyme; Potency, µM (doses to about 76.9 µM), actives largely listed as inhibitors; 1,100 tested, under 10 active; AID 743285
A number is an active result; - = inactive; ? = inconclusive; . = no result shown; ! = not confirmed by another sample; [ ] = remark or other dose. Unless noted, the call rests on the fitted dose curve; in most records, active means well fitted curve in the direction sought with a large enough effect; inconclusive means small, poorly fitted or top-dose-only effect, or another doubt; inactive means no such curve, though single readings can be large; an effect the other way counts as inactive or inconclusive.

SMILES | POLI inh | Pol eta inh | POLB inh | PI5P4K alpha inh | Pol kappa inh | WRN inhibitor | ADP-Glo counter
CN1Cc2c(N3CCOCC3)nc(SCCC#N)c(C#N)c2CC1(C)C | - | - | - | - | - | - | .
O=c1oc(-c2ccccc2)nc2sc3c(c12)CCC3 | ? | ? | 11µM | -54 | 79µM | -[11.6 µM] | -
COc1ccc(N(C(=O)C2CSC(=O)C2)C(C(=O)NC(C)(C)C)c2ccncc2)cc1 (stereo not drawn) | - | - | - | -78 | - | - | -
CC(C)Sc1nc(N2CCOCC2)c2c(c1C#N)CC(C)(C)N(C)C2 | ? | - | - | -52.5 | - | ? | -
CN1CCN(C(c2ccc(Br)cc2)c2cc(Cl)c3cccnc3c2O)CC1 (stereo not drawn) | - | - | - | -84.3 | - | - | -
CCCS(=O)(=O)N1CCN(S(=O)(=O)c2ccccc2[N+](=O)[O-])CC1 | - | - | - | - | - | - | .
COC(=O)c1[nH]cnc1C(=O)c1ccccc1 | - | - | - | -61 | - | - | -
CN(CC(=O)O)c1ccc(/C=C/c2ccnc3ccccc23)cc1 | - | . | . | . | - | . | .
CCOc1ccccc1CNC(=O)Cn1c(=O)c2cccn2c2ccc(F)cc21 | - | - | - | . | - | . | .
CC(=O)c1sc2nc(C)cc(C)c2c1N | - | - | - | . | - | - | .
NC(=O)c1ccccc1OCc1nnc(-c2ccccc2Br)o1 | - | - | ? | - | - | - | .
O=C1c2ccccc2C(=O)c2c(/C=C/N3CCCCC3)ccnc21 | ? | ? | . | ? | - | - | .
C=CCN(c1ccc(F)cc1)S(=O)(=O)c1cc(C(=O)NC2CC2)ccc1Cl | . | - | . | - | . | - | .
CC(=O)N1CCc2cc(Br)cc(S(=O)(=O)CCC(=O)N3CCN(c4ccc(F)cc4)CC3)c21 | - | - | - | . | - | . | .
CCCOC(=O)c1c(-c2ccccc2)nc(CC)c(C(=O)SCC)c1CCC | ? | - | - | - | - | - | .
CCCOc1ccc(/C=C/c2[nH]c(=O)[nH]c(=O)c2[N+](=O)[O-])cc1OCC | - | - | - | - | - | - | .
C[C@H](NC(=O)c1cc2c(cn1)[nH]c1ccccc12)C(=O)O | - | - | - | -67 | - | 35µM | -
CN(Cc1cc(Cl)cc(Cl)c1)CC(C(=O)c1ccccc1)c1ccccc1 (stereo not drawn) | - | - | . | - | - | - | .
CCc1nnc(NC(=O)c2ccc(S(C)(=O)=O)cc2)s1 | - | - | - | -53 | - | - | -
O=C(NN=Cc1ccc(O)cc1)c1ccccc1NS(=O)(=O)c1cccs1 | - | - | . | - | - | - | .
Nn1c(SCC(=O)N2CCOCC2)nnc1-c1cccnc1 | - | - | . | - | - | - | .
O=C(O)c1ccc(-c2nc(-c3ccccc3Cl)cs2)cc1 | - | - | - | -65 | - | - | -
CC(Nc1nc2ncn(Cc3ccccc3)c2c(=O)[nH]1)C(=O)O (stereo not drawn) | - | - | - | -55 | - | - | -
COc1ccccc1NC(=O)Cc1nnc(SCC(=O)Nc2ccccc2F)n1C | - | - | - | -66.9 | - | ? | -
CC1(C)CC(=O)C2=C(C1)Nc1ccccc1NC2c1ccc(F)cc1 (stereo not drawn) | - | - | - | - | - | - | .
SMILES | POLI inh | Pol eta inh | POLB inh | PI5P4K alpha inh | Pol kappa inh | WRN inhibitor | ADP-Glo counter
COc1cc(NC(=O)CN(c2ccc(C)cc2)S(=O)(=O)c2cccc3nonc23)cc(OC)c1 | - | ? | - | . | - | . | .
N#Cc1c(N)nc2c(c1-c1ccco1)CCCCC2 | - | - | . | . | - | - | .
O=C(OCc1nnc(-c2ccccc2)o1)c1ccc(S(=O)(=O)NCc2ccco2)cc1 | ? | 22µM | 3.5µM | -54 | ? | - | -
O=C(Cc1cccs1)Nc1ccc(N2CCOCC2)cc1 | ? | 25µM | 25µM | -53 | - | - | -
Cc1cccc(N2CCN(C(=O)CN3C(=O)COc4ccc(S(=O)(=O)N5CCC(C)CC5)cc43)CC2)c1C | - | - | - | . | - | . | .
O=C(O)c1ccc(COc2ccccc2/C=C2\NC(=O)N(Cc3ccc(F)cc3)C2=O)cc1 | ? | ? | ? | - | - | - | .
COC(C)(C)[C@H](O)COc1c2ccoc2cc2oc(=O)ccc12 | - | - | - | - | - | - | .
CS(=O)(=O)c1ccc2nc(NC(=O)c3ccc(NS(=O)(=O)c4cccc([N+](=O)[O-])c4)cc3)sc2c1 | - | - | - | -56.8 | - | - | -
Cc1cc(C)c(NC(=O)c2sc3nc(C)cc(C)c3c2N)c(C)c1 | - | - | - | . | - | . | .
CC(C)(C)c1csc(NC(=O)c2ccc3nccnc3c2)n1 | - | - | - | -52 | - | - | -
COCCNC(=O)c1cc(-c2ccccc2)sc1N | . | . | . | -63 | . | - | -
NC(=O)CC[C@@H]1NC(=O)[C@H](CO)NC(=O)c2cc([N+](=O)[O-])cc(I)c2OCC[C@@H](C(N)=O)NC1=O | - | - | - | - | - | - | .
CCOC(=O)C1=C(C)NC2=C(C(=O)C(C(=O)OCC)C(c3ccco3)C2)C1c1ccccc1C (stereo not drawn) | ? | . | . | . | - | . | .
CC(C)(C)n1ncc2c(=O)n(Cc3ccccc3C(F)(F)F)cnc21 | - | . | . | . | - | . | .
CC1(C(=O)NS(=O)(=O)C2CC2)CCN(C(=O)CSc2ccccc2)C1 (stereo not drawn) | . | . | . | - | . | - | .
CCCCNC(=O)C1(C)CCC(=O)N1C1CCN(Cc2ccccc2)CC1 (stereo not drawn) | . | . | . | - | . | - | .
Cc1cc(Oc2ccc(C#N)cc2)nc(NCc2ccccc2)n1 | ? | - | - | -51 | - | - | -
Cc1cc2c(c(C)c1CCO)C(=O)[C@H](C)C2 | - | - | . | - | - | - | .
Cc1ccc(S(=O)(=O)Nc2cc(=O)[nH]c(SCC(=O)Nc3ccccc3C(F)(F)F)n2)cc1 | - | - | - | - | - | - | .
Cc1cc(-c2csc(N)n2)c(C)n1C | ? | ? | - | -60 | - | ? | -
Cc1cnc(CNc2ccnc(-c3ccc(C(=O)N(C)C)cc3)n2)cn1 | . | . | . | . | - | . | .
O=C(CCC(=O)c1cccs1)Nc1ncccc1O | ? | ? | . | -56 | - | - | -
CC(NC(=O)CCCN1C(=O)CCn2nc(-c3cn(C)c4ccccc34)cc21)c1ccccc1 (stereo not drawn) | - | - | - | . | - | . | .
CCn1c(=O)cc(OCC(=O)N2CCN(c3ccccc3OC)CC2)c2ccccc21 | - | - | - | . | - | . | .
Cc1ccc([N+](=O)[O-])cc1NC(=O)CCSc1ccc(Cl)cc1 | - | - | - | -70 | - | - | -
